This passage reports outcome and AC50 results from PubChem BioAssay (EPA / NIEHS).

More than one record can exist for a structure, and the calls need not agree. The source made the active and inactive calls. The calls were made as follows: active = hit-call score of the fitted dose curve at least 0.9, where 1 is the maximum; inactive = score below 0.9.

Read-out in this assay: Vascular cell adhesion molecule 1 (VCAM1), VCAM1 (gene 7412)
The assay is described as follows: BSK_MyoF_VCAM1: BioMAP Diversity Plus: MyoF Assay for Vascular cell adhesion molecule 1 (VCAM1) Biomarker Activity (AID 2284231). The note with it: primary human lung fibroblasts. The protocol:
BSK_MyoF is a cell-based, multiplexed-readout assay that uses lung fibroblasts, […], with measurements taken at 24 hours after chemical dosing in a microplate: 96-well plate.BSK_MyoF_VCAM1 is an assay component measured in the BSK_MyoF assay. It measures VCAM-1 antibody related to regulation of gene expression using ELISA technology.Data from the assay component BSK_MyoF_VCAM1 was analyzed at the endpoint, BSK_MyoF_VCAM1, in the positive analysis fitting direction relative to DMSO as the negative control and baseline of activity. Using a type of binding reporter, gain or loss-of-signal activity can be used to understand protein changes. To generalize the intended target to other relatable targets, this assay endpoint is annotated to the 'cell adhesion molecules' intended target family, where the subfamily is 'Immunoglobulin CAM'.
The levels of cell surface (or secreted, indicated by the prefix "s") biomarker endpoints were measured by ELISA. Overt cytotoxicity to cells in confluent adherent cultures (all systems other than the BT system) was assessed by measuring total protein levels using sulforhodamine B (SRB) staining in parallel cultures at the time of biomarker measurements, indicated as SRB endpoints. For proliferation assays for adherent cell types, individual cell types are cultured at sub-confluence and relative cell numbers quantified by SRB staining at time points optimized for each system (48 h: 3C and CASM3C systems; 72 h: BT and HDF3CGF systems; 96 h: SAg system). SRB was performed by staining cells with 0.1% SRB after fixation with 10% TCA and reading wells at 560 nm.Viability and proliferation of PBMC (T cells) was quantified by Alamar Blue reduction for the SAg and BT systems. For PBMC viability (referred to as PBMC Cytotoxicity within the assay endpoint names), cells were plated (75,000/well in a 96-well plate) and then chemical samples added for 1 h before addition of activators, SEB and TSST-1 (20 ng/mL final concentration each). Cells were incubated for 90 h. Then, Alamar Blue (20 uL/well) (Invitrogen, Cat DAL1100) was added for 6 h, and the plates were read with a fluorescence microplate reader at 546/580 nm (excitation/emission). For PBMC proliferation, cells were plated and activated as above but incubated for only 16 h prior to addition of Alamar Blue. Plates were read after 6 h.
As to `CCOC(=O)C=Cc1ccccc1`, the outcome was inactive. With `CCOC(=O)CCCCCCCCC(=O)OCC`, the outcome was inactive. `C=C1CC/C=C(\C)CC[C@@H]2[C@@H]1CC2(C)C`: the concentration at half-maximal activity (AC50) (usually the concentration at which the activity in the assay is half-maximal) is 23.9 µM (active). With `O=C(O)C(F)(F)C(F)(F)C(F)(F)C(F)(F)C(F)(F)C(F)(F)C(F)(F)C(F)F`, the result was inactive. Turning to `OCCN1CCOCC1`, the outcome was inactive. On to `c1ccc2c(c1)-c1ccc3ccc4cccc5cc-2c1c3c45`, for which the AC50 is 2.78 µM (active).

In the case of `CC(C)Cc1ccc(C(C)C(=O)O)cc1` (stereo unspecified), the outcome was inactive. In the case of `OCC(F)(OC(F)(F)C(F)(OC(F)(F)C(F)(F)C(F)(F)F)C(F)(F)F)C(F)(F)F` (stereo unspecified), the concentration at half-maximal activity (AC50) is 6.21 µM (active) and the result was inactive. On to `CC(=O)CCC=C(C)CCC=C(C)C`, for which the outcome was inactive. In the case of `CCCCCCCCCC(=O)OCC`, the outcome was inactive. Consider `Nc1ccc(N)c([N+](=O)[O-])c1`, for which the outcome was inactive. Consider `CCC(=O)OCC=Cc1ccccc1`, for which the result was inactive. As for `CC=CC(=O)C1=C(C)C=CCC1(C)C`, the result was inactive. For the compound `CCCCCCCCCCCCS`, the AC50 is 23.1 µM (active).

In the case of `CC(C)(C)c1cccc(O)c1`, the result was inactive. As for `O=C1OC2(c3ccc(O)cc3Oc3cc(O)ccc32)c2ccccc21`, the result was inactive.

Consider `O=S1(=O)CC(Cl)(Cl)C(Cl)(Cl)C1`, for which the AC50 was 1.42 µM (active).

As to `C=CC(=O)OCC(CO)(COC(=O)C=C)COC(=O)C=C`, the AC50 is 0.964 µM (active). Consider `COc1ccccc1NC(=O)CC(C)=O`, for which the outcome was inactive. For `c1ccc(Sc2ccccc2)cc1`, the AC50 was 34.1 µM (active). Take `C=C(F)C(=O)OC(C(F)(F)F)C(F)(F)F`: the outcome was inactive. `CC1=CC(C)C(C=O)C(C)C1` (stereo unspecified) (tested in a mixture with another compound): the outcome was inactive. For `CC(=O)OCC=C(C)CCC=C(C)CCC=C(C)C`, the outcome was inactive. For `O=S(=O)(O)C(F)(F)C(F)(F)OC(F)(F)C(F)(F)F`, the result was inactive. Regarding `CC(=O)OC(C)(C)C1CC=C(C)CC1` (stereo unspecified), the outcome was inactive. For `O=C(O)C(F)(F)OC(F)(F)C(F)(F)OC(F)(F)C(F)(F)C(F)(F)C(F)(F)F`, the outcome was inactive.

`C=C(C)C(=O)OCCC(F)(F)C(F)(F)C(F)(F)C(F)(F)C(F)(F)C(F)(F)C(F)(F)C(F)(F)F`: the outcome was inactive. On to `CCCCCCCC1CCCC1=O` (stereo unspecified), for which the result was inactive. As to `CC1(C)[C@H](C=C(Cl)Cl)[C@H]1C(=O)OCc1cccc(Oc2ccccc2)c1`, the outcome was inactive. Same read-out and setting: then `NC(=O)c1c(Cl)cccc1Cl`, with “inactive”.
